Results: PubChem BioAssay (NCI)
About 83,000 compounds went through this panel and 20% of them were active in at least one assay; those are over-represented in the sample as a whole.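 Plates (96-well) were seeded with cells, treated with compound at one concentration, and incubated for 48 hours before percent growth was determined.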 Active and inactive are the calls of the source. The calls were made as follows: active = growth percent below 10; inactive = the rest.

Columns and labels:
Test in all cases: NCI-60 one-dose screen, 48 h (100 = growth as untreated, 0 = no growth, -100 = all killed)
Conditions in all cases: 10 µM unless noted
SK-MEL-2 melanoma = test system: SK-MEL-2 melanoma
EKVX NSCLC = test system: EKVX NSCLC
SN12C renal = test system: SN12C renal
UO-31 renal = test system: UO-31 renal
TK-10 renal = test system: TK-10 renal
ACHN renal = test system: ACHN renal
CAKI-1 renal = test system: CAKI-1 renal
A498 renal = test system: A498 renal
MOLT-4 leukemia = test system: MOLT-4 leukemia
CCRF-CEM leukemia = test system: CCRF-CEM leukemia

Measured: growth

Cc1ccc2[nH]c(=O)c3c(c2c1)OC(N)=C(C#N)C31c2cc(Br)ccc2-c2ccc(Br)cc21
inactive: SK-MEL-2 melanoma 77.1% | EKVX NSCLC 60.3% | SN12C renal 82.7% | UO-31 renal 58.3% | TK-10 renal 84.2% | ACHN renal 62.3% | CAKI-1 renal 49.1% | A498 renal 79.7% | MOLT-4 leukemia 62.3%

CC(CN1CCCCC1)C(=O)c1ccccc1 (centres undefined)
inactive: SK-MEL-2 melanoma 102% | SN12C renal 105% | UO-31 renal 92.4% | TK-10 renal 96.7% | ACHN renal 107% | CAKI-1 renal 101% | A498 renal 84% | MOLT-4 leukemia 106%

Cc1nc2ccccc2n1CC1NC(=O)NC1=O (centres undefined)
inactive: SK-MEL-2 melanoma 104% | SN12C renal 97.7% | UO-31 renal 94.7% | TK-10 renal 102% | ACHN renal 102% | CAKI-1 renal 96% | A498 renal 88.8% | CCRF-CEM leukemia 107% | MOLT-4 leukemia 96%

COc1ccc(NC(=O)CSc2nc(C)c(C(C)=O)n2-c2ccc([N+](=O)[O-])cc2)cc1
inactive: SK-MEL-2 melanoma 89.3% | SN12C renal 94.7% | UO-31 renal 83.6% | TK-10 renal 96.9% | ACHN renal 95.6% | CAKI-1 renal 99.6% | A498 renal 58.1% | CCRF-CEM leukemia 111% | MOLT-4 leukemia 92.2%

Cc1cc(NCc2cc(Nc3ccnc4cc(Cl)ccc34)ccc2F)nc(Cl)n1
inactive: EKVX NSCLC 39.4% | SN12C renal 37.2% | UO-31 renal 30% | TK-10 renal 38.1% | ACHN renal 46.6% | CAKI-1 renal 56.5% | A498 renal 41.3%

NS(=O)(=O)c1cnccc1Sc1ccncc1S(N)(=O)=O
inactive: SK-MEL-2 melanoma 119% | SN12C renal 100% | UO-31 renal 80% | TK-10 renal 99.6% | ACHN renal 106% | CAKI-1 renal 98.2% | A498 renal 104% | MOLT-4 leukemia 86.3%

O=c1c2c3c(sc2n2c(-c4cn(-c5ccccc5)nc4-c4ccc(Cl)cc4)nnc2n1Cc1ccccc1)CCCC3
inactive: SK-MEL-2 melanoma 97.8% | SN12C renal 91.2% | TK-10 renal 107% | ACHN renal 99.2% | CAKI-1 renal 100% | A498 renal 100% | CCRF-CEM leukemia 81.1% | MOLT-4 leukemia 85.4%
active: UO-31 renal 4.67%

c1ccc2c(c1)nc(CN1CCOCC1)n1cc(N3CCCC3)nc21
inactive: SK-MEL-2 melanoma 106% | SN12C renal 97.7% | UO-31 renal 75.1% | TK-10 renal 114% | ACHN renal 104% | CAKI-1 renal 99.5% | A498 renal 98.7% | MOLT-4 leukemia 99%

O=c1[nH][n+](-c2ccc(Cl)cc2)no1
inactive: SK-MEL-2 melanoma 75.4% | SN12C renal 73.5% | UO-31 renal 27% | TK-10 renal 70.8% | ACHN renal 40.7% | CAKI-1 renal 18.5% | A498 renal 82.6% | CCRF-CEM leukemia 55.3% | MOLT-4 leukemia 44.4%

O=C(NC(Cc1nnc2n(Cc3ccccc3)c(=O)c3c4c(sc3n12)CCCC4)c1ccc(Cl)cc1)c1ccccc1 (centres undefined)
active: UO-31 renal -5.74%
inactive: SK-MEL-2 melanoma 95.7% | SN12C renal 92.4% | TK-10 renal 99% | ACHN renal 67.5% | CAKI-1 renal 94.3% | A498 renal 83.5% | CCRF-CEM leukemia 80.5% | MOLT-4 leukemia 53.1%

CC1(C)OC2C(CO[Si](C)(C)C(C)(C)C)OC(n3c(I)c(C#C[Si](C)(C)C)c(=O)[nH]c3=O)C2O1 (centres undefined)
active: CAKI-1 renal -8.73%
inactive: SK-MEL-2 melanoma 82.1% | SN12C renal 85.7% | UO-31 renal 86.6% | TK-10 renal 109% | ACHN renal 107% | A498 renal 102% | MOLT-4 leukemia 13.4%

COC(=O)CCC1=C(C)C2=NC1=CC1=NC(=CC3=NC(=Cc4[nH]c(/c(=C(/C)O)c4C)=C2)C(C(C)=O)=C3C)C(C)=C1CCC(=O)OC
inactive: SK-MEL-2 melanoma 102% | SN12C renal 97.8% | UO-31 renal 100% | TK-10 renal 123% | ACHN renal 103% | CAKI-1 renal 98.8% | A498 renal 90.1% | CCRF-CEM leukemia 101%

O=C(/C=C/c1c(Cl)nc2sccn12)c1ccc(F)c(F)c1
inactive: SK-MEL-2 melanoma 74.7% | SN12C renal 76.5% | UO-31 renal 64% | TK-10 renal 91.6% | ACHN renal 81.1% | CAKI-1 renal 81.2% | A498 renal 73.6% | CCRF-CEM leukemia 71.7% | MOLT-4 leukemia 66.7%

COc1ccc(-c2ccc3c(c2)sc2nc(-c4ccc(F)cc4)cn23)cc1
inactive: SK-MEL-2 melanoma 73.4% | SN12C renal 87.9% | UO-31 renal 81% | TK-10 renal 75.6% | ACHN renal 92.9% | CAKI-1 renal 100% | A498 renal 76.8% | CCRF-CEM leukemia 98.8%

CC1(C)CC(=O)C2=C(C1)N(c1ccc(OC(F)(F)F)cc1)C(N)=C(C#N)C2c1ccc(Cl)cc1 (centres undefined)
inactive: SK-MEL-2 melanoma 90.7% | SN12C renal 80% | UO-31 renal 89.9% | TK-10 renal 89.7% | ACHN renal 71.4% | CAKI-1 renal 60.8% | A498 renal 94.4% | CCRF-CEM leukemia 96.5% | MOLT-4 leukemia 95.4%

COc1ccc(C2c3ccc4ccccc4c3Oc3nc(C)[nH]c(=O)c32)cc1 (centres undefined)
inactive: SK-MEL-2 melanoma 112% | SN12C renal 99.4% | TK-10 renal 116% | ACHN renal 92.3% | CAKI-1 renal 73.9% | A498 renal 92.5% | CCRF-CEM leukemia 106% | MOLT-4 leukemia 115%
active: UO-31 renal -97.5%

Clc1cc(Cl)cc(Nc2ccc3cc(OCCCN4CCOCC4)ccc3n2)c1
inactive: SK-MEL-2 melanoma 63.9% | SN12C renal 60.1% | UO-31 renal 26.5% | TK-10 renal 47% | ACHN renal 42% | CAKI-1 renal 75.3% | A498 renal 51%

C=C(C)[C@@H]1CC[C@]2(C(=O)NC3CCCCC3)CC[C@]3(C)[C@H](CC[C@@H]4[C@@]5(C)CCCNC(C)(C)[C@@H]5CC[C@]43C)[C@@H]12
inactive: SK-MEL-2 melanoma 35% | SN12C renal 61.6% | UO-31 renal 61.5% | TK-10 renal 86.5% | ACHN renal 51% | CAKI-1 renal 26.4% | A498 renal 68.7%
active: MOLT-4 leukemia -2.14%

COc1cc(C2CC(=O)Nc3c2c(C)nn3-c2nc3ccccc3[nH]2)c(OC)c2c1OCO2 (centres undefined)
inactive: SK-MEL-2 melanoma 80.7% | SN12C renal 82.2% | UO-31 renal 40.2% | TK-10 renal 36.4% | ACHN renal 86.2% | CAKI-1 renal 40.6% | A498 renal 38.8% | CCRF-CEM leukemia 61.7% | MOLT-4 leukemia 13.5%

CC/C=C\C[C@H](O)C/C=C1/C(=O)C=C[C@@H]1C/C=C\CCCCO
active: SN12C renal -15.9% | UO-31 renal -74.2% | TK-10 renal 5.32% | ACHN renal -69.3% | CAKI-1 renal 0.105%
inactive: SK-MEL-2 melanoma 62.5% | A498 renal 100%

O=C1NC(=Nc2ccc(Cl)cc2)S/C1=C\c1cn(-c2ccccc2)nc1-c1ccccc1
inactive: SK-MEL-2 melanoma 103% | SN12C renal 79.3% | UO-31 renal 87.2% | TK-10 renal 60.9% | ACHN renal 91.9% | CAKI-1 renal 94.7% | A498 renal 79.7% | CCRF-CEM leukemia 60.6% | MOLT-4 leukemia 81.7%

COc1ccc(CN2C(=O)C(Cl)=C(Nc3cccc(C(F)(F)F)c3)C2=O)cc1
inactive: SK-MEL-2 melanoma 81.7% | SN12C renal 72.8% | UO-31 renal 28.5% | TK-10 renal 88.2% | ACHN renal 52.5% | CAKI-1 renal 37.4% | A498 renal 57.6% | MOLT-4 leukemia 11.9%

CC1=C(SCCC(=O)OC(C[Se]C2=C(C)C(=O)c3ccccc3C2=O)C(=O)NCCCCCC(=O)OCc2ccccc2)C(=O)c2ccccc2C1=O (centres undefined)
inactive: SK-MEL-2 melanoma 23.3% | SN12C renal 38.4% | UO-31 renal 25.3% | TK-10 renal 114% | ACHN renal 36.4% | CAKI-1 renal 90.8% | A498 renal 70.8% | CCRF-CEM leukemia 10.8% | MOLT-4 leukemia 10.9%

Cc1cccc(NC(=O)N/C(N)=N/c2nc(C)c(C)s2)c1
inactive: SK-MEL-2 melanoma 43.7% | SN12C renal 57.6% | UO-31 renal 64.3% | TK-10 renal 96.3% | ACHN renal 63.4% | CAKI-1 renal 30.6% | A498 renal 20% | CCRF-CEM leukemia 53.5% | MOLT-4 leukemia 21.9%

NC(=S)Nc1cccc(O)c1
inactive: SK-MEL-2 melanoma 99.1% | SN12C renal 95.9% | UO-31 renal 80% | TK-10 renal 91.8% | ACHN renal 90.3% | CAKI-1 renal 90% | A498 renal 115% | CCRF-CEM leukemia 103%

COc1ccc(N=C(c2ccccc2)C2C(=O)c3ccccc3C2=O)cc1
inactive: SK-MEL-2 melanoma 40.8% | SN12C renal 104% | UO-31 renal 40.5% | TK-10 renal 103% | ACHN renal 72.1% | CAKI-1 renal 88.1% | A498 renal 61.2% | MOLT-4 leukemia 49.2%

CC1SC(c2ccc(OCc3ccccc3)cc2)N(NC(=O)C(O)(c2ccccc2)c2ccccc2)C1=O (centres undefined)
inactive: SK-MEL-2 melanoma 74.4% | SN12C renal 85.6% | UO-31 renal 54.6% | TK-10 renal 58.6% | ACHN renal 55.3% | CAKI-1 renal 44.3% | A498 renal 55.8% | MOLT-4 leukemia 28.7%

COc1ccc2cc(-c3cc(OC)c(OC)c(OC)c3)c(=O)oc2c1
inactive: EKVX NSCLC 54.1% | SN12C renal 92.7% | UO-31 renal 87.7% | TK-10 renal 85.8% | ACHN renal 90.1% | CAKI-1 renal 79.3% | A498 renal 53%

CC(C)(C)c1ccc(/C=C/C(=O)Nc2ccc(O)cc2)cc1
inactive: SK-MEL-2 melanoma 94.6% | SN12C renal 61.8% | UO-31 renal 31.6% | TK-10 renal 103% | ACHN renal 60.6% | CAKI-1 renal 61.7% | A498 renal 103% | MOLT-4 leukemia 29.4%

CC1CC(C(C)(C)C)C(=O)C(C(C)(C)C)C1 (centres undefined)
inactive: SK-MEL-2 melanoma 105% | SN12C renal 105% | UO-31 renal 96.2% | TK-10 renal 98.2% | ACHN renal 105% | CAKI-1 renal 105% | A498 renal 93.4% | MOLT-4 leukemia 104%
